Where “and” joins values, the source holds several entries; their conditions need not be identical. Equal entries are not always repeated. The whole screen tested about 5,500 compounds, of which about 2,000 (36%) were called active. Another 18% or so got no clear call; they are omitted. Rule as the data show it: active = normalized growth mostly below about 0.91 (no sharp cut-off); inconclusive = no clear call, values can overlap the other calls; inactive = mostly above about 0.92. This is one part of the list.
Assay: chemical genetic growth profiling, strain panel (AID 1159580);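 also: tested at 20 µM; growth read once vehicle control cultures reached saturation at 30 °C; 1 = growth at the plate median or of vehicle wells; lower values mean less growth of the strain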
Details: S. cerevisiae deletion strains, growth OD

Measured: normalized growth

CC[C@@]1(O)C[C@H](O[C@H]2C[C@H](N(C)C)[C@H](O)[C@H](C)O2)c2c(cc3c(c2O)C(=O)c2c(O)ccc(O)c2C3=O)[C@H]1C(=O)OC
0.113 (active) and 0.995 (inactive): locus YHR030C, strain SLT2, stronger effect = lower value
active: locus YAL021C, strain ccr4, stronger effect = lower value 0.83 | locus YAL026C, strain drs2, stronger effect = lower value 0.813 | locus YAL030W, strain snc1, stronger effect = lower value 0.919 | locus YBL061C, strain skt5, stronger effect = lower value 0.875 | locus YBR021W, strain FUR4, stronger effect = lower value 0.143 | locus YBR023C, strain chs3, stronger effect = lower value 1.52 [resistant] | locus YBR229C, strain ROT2, stronger effect = lower value 0.152 | locus YBR231C, strain swc5, stronger effect = lower value 0.794 | locus YBR279W, strain paf1, stronger effect = lower value 0.901 | locus YCL011C, strain gbp2, stronger effect = lower value 0.0988 | locus YCL016C, strain dcc1, stronger effect = lower value 0.893 | locus YCL029C, strain bik1, stronger effect = lower value 0.205 | locus YDL035C, strain GPR1, stronger effect = lower value 0.0755 | locus YDL074C, strain BRE1, stronger effect = lower value 0.141 | locus YDL101C, strain DUN1, stronger effect = lower value 0.0945 | locus YDL134C, strain PPH21, stronger effect = lower value 0.0874 | locus YDL192W, strain arf1, stronger effect = lower value 0.106 | locus YDR069C, strain doa4, stronger effect = lower value 0.68 | locus YDR101C, strain arx1, stronger effect = lower value 0.18 | locus YDR137W, strain rgp1, stronger effect = lower value 0.703 | locus YDR150W, strain NUM1, stronger effect = lower value 0.112 | locus YDR162C, strain NBP2, stronger effect = lower value 0.0578 | locus YDR297W, strain sur2, stronger effect = lower value 0.873 | locus YDR318W, strain mcm21, stronger effect = lower value 0.125 | locus YDR334W, strain swr1, stronger effect = lower value 0.816 | locus YDR335W, strain msn5, stronger effect = lower value 0.854 | locus YDR388W, stronger effect = lower value 0.0868 | locus YDR502C, strain sam2, stronger effect = lower value 0.125 | locus YEL037C, strain rad23, stronger effect = lower value 0.874 | locus YEL061C, strain CIN8 (second series), stronger effect = lower value 0.879 | locus YEL061C, strain CIN8, stronger effect = lower value 0.071 | locus YER015W, strain faa2, stronger effect = lower value 0.821 | locus YER110C, stronger effect = lower value 0.559 | locus YER111C, strain swi4, stronger effect = lower value 0.767 | locus YER155C, strain BEM2 (second series), stronger effect = lower value 0.848 | locus YER155C, strain BEM2, stronger effect = lower value 0.144 | locus YER167W, strain BCK2, stronger effect = lower value 0.0725 | locus YFR010W, strain ubp6, stronger effect = lower value 0.813 | locus YGL086W, strain mad1, stronger effect = lower value 0.281 | locus YGL173C, strain kem1, stronger effect = lower value 0.716 | locus YGL248W, strain PDE1, stronger effect = lower value 0.0787 | locus YGL253W, strain hxk2, stronger effect = lower value 0.86 | locus YGR078C, strain PAC10, stronger effect = lower value 0.0806 | locus YGR135W, strain pre9, stronger effect = lower value 0.0948 | locus YGR252W, strain gcn5, stronger effect = lower value 0.225 | locus YHR027C, strain rpn1, stronger effect = lower value 0.812 | locus YHR079C, strain IRE1 (second series), stronger effect = lower value 0.477 | locus YHR094C, strain hxt1, stronger effect = lower value 0.402 | locus YHR129C, strain ARP1, stronger effect = lower value 0.0918 | locus YHR142W, strain chs7, stronger effect = lower value 0.745 | locus YHR200W, strain rpn10, stronger effect = lower value 0.0997 | locus YIL066C, strain RNR3, stronger effect = lower value 0.073 | locus YIL073C, strain SPO22, stronger effect = lower value 0.134 | locus YIR030C, strain dcg1, stronger effect = lower value 0.179 | locus YJL092W, strain hpr5, stronger effect = lower value 0.905 | locus YJL095W, strain BCK1 (second series), stronger effect = lower value 0.877 | locus YJL134W, strain LCB3, stronger effect = lower value 0.167 | locus YJL164C, strain tpk1, stronger effect = lower value 0.832 | locus YJL166W, strain qcr8, stronger effect = lower value 0.875 | locus YJL168C, strain set2, stronger effect = lower value 0.272 | locus YJL187C, strain SWE1 (second series), stronger effect = lower value 0.0876 | locus YJR043C, strain POL32, stronger effect = lower value 0.113
0.121 (active) and 0.997 (inactive): locus YJL095W, strain BCK1, stronger effect = lower value
inactive: locus YBR009C, strain hhf1, stronger effect = lower value 0.924 | locus YBR171W, strain sec66, stronger effect = lower value 1.03 | locus YCL069W, strain vba3, stronger effect = lower value 0.948 | locus YCR088W, strain abp1, stronger effect = lower value 0.954 | locus YDL005C, strain med2, stronger effect = lower value 1.03 | locus YDL040C, strain nat1, stronger effect = lower value 0.962 | locus YDL185W, strain tfp1, stronger effect = lower value 0.956 | locus YDR001C, strain nth1, stronger effect = lower value 0.932 | locus YDR159W, strain sac3, stronger effect = lower value 0.906 | locus YDR195W, strain ref2 1.05 | locus YDR392W, strain spt3, stronger effect = lower value 0.823 | locus YEL003W, strain gim4, stronger effect = lower value 0.942 | locus YER016W, strain bim1, stronger effect = lower value 0.954 | locus YGL078C, strain dbp3, stronger effect = lower value 0.973 | locus YGL167C, strain pmr1, stronger effect = lower value 0.955 | locus YGL227W, strain vid30, stronger effect = lower value 1.02 | locus YGL240W, strain doc1, stronger effect = lower value 0.966 | locus YHR013C, strain ard1, stronger effect = lower value 0.935 | locus YHR079C, strain IRE1, stronger effect = lower value 0.987 | locus YIL125W, strain kgd1, stronger effect = lower value 0.959 | locus YJL115W, strain asf1, stronger effect = lower value 0.947 | locus YJL129C, strain trk1, stronger effect = lower value 1.05 | locus YJL154C, strain vps35, stronger effect = lower value 0.929

— PubChem BioAssay AID1159580 (chemical genetic matrix, 2015)
